# Reference: PubChem BioAssay (NCATS)
# Records with an inconclusive call do not appear. The source made the active and inactive calls. The call rests on the fitted dose curve; in most records, active means well fitted inhibition curve with a large enough effect; inconclusive means small, poorly fitted or top-dose-only effect; inactive means flat fitted curve, though single readings scatter.
# Test: Drug repurposing screens with cells derived from glioblastoma tumor samples (AID 1345199); further: nearly all actives have a fitted effect of over 40% in size
# Conditions: GBM patient neurospheres viability, ATP luminescence, 48 h; at 45.9 µM (top of the series); tumour line B
# How it was run: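 Four patient lines of CD133+ GBM neurospheres were screened at several concentrations; hits were retested in those lines plus three slower-growing GBM lines, using 48-hour treatment and ATP-based viability.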
# On the % scale 0 is the no-effect control and ±100 the full control effect.
row,SMILES,"activity, negative = cell killing"
1,Cc1nc(NS(=O)(=O)c2ccc(N)cc2)nc(C)c1Br,-13% (inactive)
2,Cc1ccc(S(=O)(=O)O)cc1C,-6.15% (inactive)
3,CCc1ccc(S(=O)(=O)O)cc1,3.64% (inactive)
4,C=CC[N+]1([C@H]2C[C@H]3[C@@H]4CC[C@H]5C[C@H](O)[C@@H](N6CCOCC6)C[C@]5(C)[C@H]4CC[C@]3(C)[C@H]2OC(C)=O)CCCC1,-3.03% (inactive)
5,O=P(O)(O)OP(=O)(O)OP(=O)(O)O,-10.9% (inactive)
6,CN1C(C(=O)Nc2ccccn2)C(=O)c2sc(Cl)cc2S1(=O)=O (configuration not stated),-14.7% (inactive)
7,Cc1ccc(S(=O)(=O)NCl)cc1,-6.22% (inactive)
8,CC/C=C\C/C=C\C/C=C\CCCCCCCC(=O)O,8.6% (inactive)
9,CC(=O)N[C@@H]([C@@H](O)[C@H](O)[C@H](O)CO)[C@@H](O)CC(=O)C(=O)O,-12% (inactive)
10,CNC(=O)[C@H](Cc1c[nH]c2ccccc12)NC(=O)[C@@H](CC(=O)NO)CC(C)C,-23.5% (inactive)
11,CC(C)=CCC/C(C)=C/C=C/C(C)=C/C=C/C(C)=C/C=C/C=C(C)/C=C/C=C(C)/C=C/C=C(\C)CCC=C(C)C,-10.4% (inactive)
12,FC(F)(F)C(F)(F)C(F)(F)C(F)(F)C(F)(F)C(F)(F)F,-7.96% (inactive)
13,CCCCC(CC)COS(=O)(=O)O (configuration not stated),-6.03% (inactive)
14,CN(CCO)CC(O)Cn1cnc2c1c(=O)n(C)c(=O)n2C (configuration not stated) (tested in a mixture with another compound),-0.373% (inactive)
15,O=C1N=C2SCCN2C(=O)C1Cc1ccc(Cl)cc1 (configuration not stated),-17.4% (inactive)
16,c1ccc2c(c1)OCC(CN1CCCCC1)O2 (configuration not stated),0.315% (inactive)
17,COc1cc(S(C)=O)ccc1-c1nc2ncccc2[nH]1 (configuration not stated),-1.29% (inactive)
18,O=C1CC[C@@H](C(=O)N[C@H]2C[C@@H]2c2ccccc2)N1,-8.87% (inactive)
19,CO/N=C(\C(=O)N[C@@H]1C(=O)N2C(C(=O)[O-])=C(C[n+]3cccc4c3CCC4)CS[C@H]12)c1csc(N)n1,-11.7% (inactive)

row,SMILES,"activity, negative = cell killing"
1,CCCCC,-6.65% (inactive)
2,CCc1ncnc2cc(OC)c(OC)cc12,-18.2% (inactive)
3,CN(Cc1ccccc1)Cc1ccccc1,-11.4% (inactive)
4,O=[N+]([O-])O[C@@H]1CO[C@H]2[C@@H]1OC[C@@H]2O,-16.9% (inactive)
5,CO/N=C(\C(=O)N[C@@H]1C(=O)N2C(C(=O)O)=C(CSC(=O)c3ccco3)CS[C@H]12)c1csc(N)n1,-9.93% (inactive)
6,CC/C=C\C/C=C\C/C=C\C/C=C\C/C=C\CCCC(=O)O,-9.54% (inactive)
7,CC/C=C\C/C=C\C/C=C\C/C=C\C/C=C\C/C=C\CCC(=O)O,-3.27% (inactive)
8,CO,-8.56% (inactive)
9,CC[C@H]1OC(=O)[C@H](C)[C@@H](O[C@H]2C[C@@](C)(OC)[C@@H](O)[C@H](C)O2)[C@H](C)[C@@H](O[C@@H]2O[C@H](C)C[C@H](N(C)C)[C@H]2O)[C@](C)(O)C[C@@H](C)CN(C)[C@H](C)[C@@H](O)[C@]1(C)O,-13.7% (inactive)
10,NC(Cc1ccccc1)C(=O)O (configuration not stated),-8.84% (inactive)
11,Nc1nccs1,-17.5% (inactive)
12,NCCN,-1.66% (inactive)
13,NC(N)=NCC1COc2ccccc2O1 (configuration not stated),-11.5% (inactive)
14,CNCC(=O)N[C@@H](CCCN=C(N)N)C(=O)N[C@H](C(=O)N[C@@H](Cc1ccc(O)cc1)C(=O)N[C@H](C(=O)N[C@@H](Cc1cnc[nH]1)C(=O)N1CCC[C@H]1C(=O)N[C@@H](C)C(=O)O)C(C)C)C(C)C,-7.12% (inactive)
15,Nc1ncnc2c1ncn2CCOCP(=O)(O)O,2.17% (inactive)
16,CCC(Cc1c(I)cc(I)c(O)c1I)C(=O)O (configuration not stated),-7.21% (inactive)
17,OB(O)O,-12.9% (inactive)
18,CC(C)(COP(=O)(O)OP(=O)(O)OC[C@H]1O[C@@H](n2cnc3c(N)ncnc32)[C@H](O)[C@@H]1OP(=O)(O)O)C(O)C(=O)NCCC(=O)NCCS (some centres not stated),-4.74% (inactive)
